# A collection of fitness landscapes (doi:10.1126/science.1257360)
# In all, about 140,000 sequences were measured (“enrichment ratio after two sorts for PhoP signalling”: median about 0, highest 2% from about 11 on). For the sample, the highest values were picked, then their nearest neighbours and some sequences at random.
# B1: PhoQ; a variant is named by its letters at X, in order, P23837 (parent)
# chain: MKKLLRLFFPLSLRVRFLLATAAVVLVLSLAYGMVALIGYSVSFDKTTFRLLRGESNLFYTLAKWENNKLHVELPENIDKQSPTMTLIYDENGQLLWAQRDVPWLMKMIQPDWLKSNGFHEIEADVNDTSLLLSGDHSIQQQLQEVREDDDDAEMTHSVAVNVYPATSRMPKLTIVVVDTIPVELKSSYMVWSWFIYVLSANLLLVIPLLWVAAWWSLRPIEALAKEVRELEEHNRELLNPATTRELTSLVRNLNRLLKSERERYDKYRTTLTDLTHSLKTPLXXLQXXLRSLRSEKMSVSDAEPVMLEQISRISQQIGYYLHRASMRGGTLLSRELHPVAPLLDNLTSALNKVYQRKGVNISLDISPEISFVGEQNDFVEVMGNVLDNACKYCLEFVEISARQTDEHLYIVVEDDGPGIPLSKREVIFDRGQRVDTLRPGQGVGLAVAREITEQYEGKIVAGESMLGGARMEVIFGRQHSAPKDE
# Variants of: B1
# Assay: enrichment ratio after two sorts for PhoP signalling (ratio (wild type AVST 3.29)); higher = more functional
# Details: with PhoP (E. coli)
row,Variant,enrichment ratio
1,YSEC,≤ 0.25
2,NWCM,≤ 0.25
3,TAGD,9.3
4,YANA,≤ 0.25
5,TAWE,24.5
6,NAWE,≤ 0.25
7,KANA,≤ 0.25
8,TAVM,2.01
9,TANA,15.9
10,TACM,12.4
11,KAWE,≤ 0.25
12,KACM,≤ 0.25
13,TAGM,13.2
14,QGRI,≤ 0.25
15,SQSD,≤ 0.25
16,AVQG,≤ 0.25
17,ICYL,≤ 0.25
18,MLLM,7.62
19,DQQR,≤ 0.25
20,KFML,≤ 0.25
21,GDAW,≤ 0.25
22,HFFI,≤ 0.25
23,RKHF,≤ 0.25
24,WQPT,≤ 0.25
25,NISQ,≤ 0.25

row,Variant,enrichment ratio
1,VLSQ,≤ 0.25
2,ALSQ,16.2
3,TTSQ,16.8
4,AKSQ,20.1
5,AHSQ,≤ 0.25
6,ADSQ,≤ 0.25
7,CISQ,55.8
8,KQSQ,≤ 0.25
9,YTSQ,≤ 0.25
10,ALSK,2.03
11,RISQ,≤ 0.25
12,TLEP,≤ 0.25
13,DVCT,≤ 0.25
14,TMFF,≤ 0.25
15,GTSQ,5.69
16,AISQ,15.6
17,ATSK,4.37
18,ATSQ,11.6
19,VHSQ,≤ 0.25
20,WISQ,≤ 0.25
21,GRRA,≤ 0.25
22,KANK,≤ 0.25
23,LHPY,≤ 0.25
24,YEKR,≤ 0.25
25,IVLL,1.17

row,Variant,enrichment ratio
1,SRSV,≤ 0.25
2,SGWR,≤ 0.25
3,SGDW,≤ 0.25
4,SGSV,12.1
5,KSSV,≤ 0.25
6,TSSV,20
7,NSSV,≤ 0.25
8,SPTA,≤ 0.25
9,SDSV,5.55
10,SQSV,11.9
11,KSTA,≤ 0.25
12,TVTA,19.9
13,VCWY,≤ 0.25
14,PCPR,≤ 0.25
15,KLGA,≤ 0.25
16,AKGF,≤ 0.25
17,EKFN,≤ 0.25
18,AGVG,1.3
19,IANT,≤ 0.25
20,SISV,11.6
21,SESV,16.9
22,KYSV,≤ 0.25
23,LASV,≤ 0.25
24,VLSV,≤ 0.25
25,NVSV,≤ 0.25

row,Variant,enrichment ratio
1,SCSV,9.38
2,TQSV,20.7
3,DDSV,≤ 0.25
4,SLSV,7.73
5,TLSV,16.7
6,LLSV,≤ 0.25
7,EDTD,≤ 0.25
8,RDHH,≤ 0.25
9,GWHV,≤ 0.25
10,YFPW,≤ 0.25
11,LVPS,≤ 0.25
12,NTCA,≤ 0.25
13,HTEF,≤ 0.25
14,LAEC,≤ 0.25
15,IDHP,≤ 0.25
16,KMSV,≤ 0.25
17,TVSV,14.9
18,KASV,≤ 0.25
19,NASV,≤ 0.25
20,TASV,17.9
21,WPTS,≤ 0.25
22,HCSV,≤ 0.25
23,DMSV,≤ 0.25
24,TMSV,16.5
25,WPTD,≤ 0.25

row,Variant,enrichment ratio
1,WPTA,14.3
2,SPSV,≤ 0.25
3,VEEC,≤ 0.25
4,ITEG,0.328
5,RMAH,≤ 0.25
6,NGEP,≤ 0.25
7,ATVR,4.36
8,QILH,≤ 0.25
9,MNDG,≤ 0.25
10,GVPD,≤ 0.25
11,VQKT,≤ 0.25
12,RQKC,≤ 0.25
13,HSFA,≤ 0.25
14,ICYS,≤ 0.25
15,FLCS,≤ 0.25
16,TMVF,≤ 0.25
17,ASMC,12.1
18,HFMC,≤ 0.25
19,TGMC,31.9
20,HRMC,≤ 0.25
21,GGMC,≤ 0.25
22,HIMC,48.5
23,ATMC,11.2
24,NSMC,≤ 0.25
25,PTMC,≤ 0.25

row,Variant,enrichment ratio
1,TKMC,77.6
2,HKMC,≤ 0.25
3,RGMC,≤ 0.25
4,AARL,≤ 0.25
5,DMIF,≤ 0.25
6,TRMC,2.53
7,SGFC,≤ 0.25
8,TIMC,9
9,PFMC,≤ 0.25
10,KFMC,≤ 0.25
11,TFMC,16.5
12,FSMC,16.1
13,SGMC,12.8
14,NGMC,≤ 0.25
15,FCMC,≤ 0.25
16,HGMC,13.3
17,KSMC,≤ 0.25
18,KDFY,≤ 0.25
19,EPYY,≤ 0.25
20,FDYI,≤ 0.25
21,QVCS,≤ 0.25
22,LEAV,≤ 0.25
23,REVC,≤ 0.25
24,FGTK,≤ 0.25
25,RCMC,≤ 0.25

row,Variant,enrichment ratio
1,TKMM,31.6
2,MEMM,0.38
3,ACMM,14.1
4,ANRM,≤ 0.25
5,ANMM,32.7
6,TVMM,0.563
7,ANRA,≤ 0.25
8,FVMM,8.76
9,AVMM,52.7
10,HKMM,≤ 0.25
11,HPRS,≤ 0.25
12,SFMM,0.454
13,EPTF,≤ 0.25
14,ATNR,≤ 0.25
15,FVFQ,≤ 0.25
16,DMFY,≤ 0.25
17,NDFH,≤ 0.25
18,YEAF,≤ 0.25
19,WSCA,≤ 0.25
20,VRMM,≤ 0.25
21,APMM,≤ 0.25
22,AAMM,13
23,AYMM,≤ 0.25
24,ASMM,41.3
25,AHMM,≤ 0.25

row,Variant,enrichment ratio
1,AAPM,4.08
2,AKMM,30.4
3,AIMM,35.5
4,ARMM,5.29
5,ADMM,≤ 0.25
6,IEAL,≤ 0.25
7,NQSL,≤ 0.25
8,PQWK,≤ 0.25
9,SKWQ,≤ 0.25
10,PVME,≤ 0.25
11,TVCE,13.5
12,TSKH,≤ 0.25
13,KSSH,≤ 0.25
14,KCME,≤ 0.25
15,HCSH,≤ 0.25
16,SPSH,≤ 0.25
17,TVCI,0.444
18,TVSH,15.9
19,TSSH,11.3
20,TVME,11.7
21,TVHE,≤ 0.25
22,HTVK,≤ 0.25
23,KMRS,≤ 0.25
24,IPKF,≤ 0.25
25,AQWL,≤ 0.25

row,Variant,enrichment ratio
1,PAAR,≤ 0.25
2,LETM,≤ 0.25
3,RMVY,≤ 0.25
4,TVCS,11.4
5,PVCA,≤ 0.25
6,NVCS,≤ 0.25
7,SPCA,≤ 0.25
8,TVCA,14.5
9,PVCS,≤ 0.25
10,PKSQ,≤ 0.25
11,RQKT,≤ 0.25
12,IWNV,≤ 0.25
13,LQKK,≤ 0.25
14,LFFM,≤ 0.25
15,ITFY,≤ 0.25
16,WWLL,≤ 0.25
17,LNAI,≤ 0.25
18,SNIF,≤ 0.25
19,SFAI,≤ 0.25
20,WQCS,≤ 0.25
21,SQCS,14.7
22,SNAI,22
23,SNCS,19.6
24,SNNW,1.31
25,IQCS,≤ 0.25

row,Variant,enrichment ratio
1,GFWW,1.03
2,LGGY,≤ 0.25
3,ESVH,≤ 0.25
4,PMVM,≤ 0.25
5,KCTF,≤ 0.25
6,LSTF,≤ 0.25
7,TCTF,12.4
8,KCTV,≤ 0.25
9,TCTV,12.6
10,GMTV,0.937
11,LQSN,≤ 0.25
12,PMKC,≤ 0.25
13,AKDL,≤ 0.25
14,NKTC,≤ 0.25
15,MFTC,≤ 0.25
16,MKFC,≤ 0.25
17,MESC,10.2
18,METC,45.8
19,MEFC,12.8
20,MEFA,≤ 0.25
21,LQYS,≤ 0.25
22,KENY,≤ 0.25
23,IMSK,≤ 0.25
24,EIPN,≤ 0.25
25,QESN,5.1

row,Variant,enrichment ratio
1,SLSG,11.8
2,MRSG,≤ 0.25
3,TESG,24.9
4,PLSG,≤ 0.25
5,MESG,15.7
6,NESG,≤ 0.25
7,QESG,6.03
8,SRSG,≤ 0.25
9,TESN,20.2
10,MESN,7.39
11,PESG,≤ 0.25
12,GKLS,≤ 0.25
13,SVRW,≤ 0.25
14,RDAA,≤ 0.25
15,KNCK,≤ 0.25
16,VGMN,≤ 0.25
17,HWYH,≤ 0.25
18,IYMC,≤ 0.25
19,EKVI,≤ 0.25
20,HFDW,≤ 0.25
21,HAFN,≤ 0.25
22,EAES,≤ 0.25
23,KYSG,≤ 0.25
24,SQSG,6.12
25,AKSG,5.13

row,Variant,enrichment ratio
1,SCSG,20.2
2,AESG,25.4
3,STSG,8.56
4,AESN,11
5,FCSG,≤ 0.25
6,SESG,28.9
7,LITF,≤ 0.25
8,ATGN,3.43
9,SNVC,11.5
10,SNVG,3.21
11,SNWR,≤ 0.25
12,SNCH,7.35
13,TGVC,16.8
14,HEMR,≤ 0.25
15,GGVC,≤ 0.25
16,PGVC,≤ 0.25
17,HEMV,≤ 0.25
18,HEMI,12.7
19,SLVC,≤ 0.25
20,SNMH,11.9
21,ANPD,≤ 0.25
22,TGHW,≤ 0.25
23,KVMG,≤ 0.25
24,IFMF,≤ 0.25
25,WNFI,≤ 0.25

row,Variant,enrichment ratio
1,ILYP,≤ 0.25
2,PDCM,≤ 0.25
3,GNVG,2.06
4,SNMD,1.49
5,SNMG,12.5
6,SNMW,3.59
7,SNLW,7.18
8,SNMS,12
9,SNME,14.4
10,SNMA,7.05
11,GNVC,11.6
12,GIVC,4.3
13,SNHE,≤ 0.25
14,SNFE,≤ 0.25
